Experimental data: article PMC7862700, “An all-to-all approach to the identification of sequence-specific readers for epigenetic DNA modifications on cytosine”

How the values were obtained:
Experiment in all cases: DAPPL (digital affinity profiling via proximity ligation, sequencing); 10 mM Tris-HCl pH 7.5, 50 mM NaCl, 1 mM DTT, 4% glycerol, room temperature, 30 min; GST-TFs on glutathione beads, 16-mer random dsDNA library, 0.1% formaldehyde crosslink after washing; high values mean tight binding
Details in all cases: protein: recombinant; tags: N-terminal GST; dsDNA, one strand shown
[1] = target: T1, GABPA (Homo sapiens, UniProt Q06546 1-454)
T1 sequence: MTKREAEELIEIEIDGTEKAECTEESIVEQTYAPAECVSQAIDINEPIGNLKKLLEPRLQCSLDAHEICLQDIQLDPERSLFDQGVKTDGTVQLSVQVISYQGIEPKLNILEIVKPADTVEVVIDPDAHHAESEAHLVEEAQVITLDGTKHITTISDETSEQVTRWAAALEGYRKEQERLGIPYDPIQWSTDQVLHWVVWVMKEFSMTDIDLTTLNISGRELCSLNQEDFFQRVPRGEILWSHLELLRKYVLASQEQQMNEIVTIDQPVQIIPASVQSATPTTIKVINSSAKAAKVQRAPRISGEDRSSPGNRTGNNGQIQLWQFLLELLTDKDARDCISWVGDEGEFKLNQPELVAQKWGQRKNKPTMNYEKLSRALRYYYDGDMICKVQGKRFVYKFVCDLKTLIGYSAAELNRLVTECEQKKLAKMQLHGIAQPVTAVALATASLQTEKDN
How it was run: (§1)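 Sequencing on an Illumina NextSeq500 followed washing, crosslinking with 0.1% formaldehyde, proximity ligation (BsaI/T4 ligase, 1 h, 37 °C) and PCR amplification of pools that had been incubated for 30 min at room temperature with 200 nmole of a random double-stranded 16-mer DNA library in Tris/NaCl/DTT/glycerol buffer. Each pool held DNA-barcoded human transcription factors, expressed in yeast as GST fusions and captured on glutathione beads, plus a tag-only sample. Binding signal is a hexamer's read frequency for a factor divided by its frequency in the tag-only sample.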

[2] = target: ELF1 (Homo sapiens, UniProt P32519 1-619)
ELF1, sequence (P32519 whole entry): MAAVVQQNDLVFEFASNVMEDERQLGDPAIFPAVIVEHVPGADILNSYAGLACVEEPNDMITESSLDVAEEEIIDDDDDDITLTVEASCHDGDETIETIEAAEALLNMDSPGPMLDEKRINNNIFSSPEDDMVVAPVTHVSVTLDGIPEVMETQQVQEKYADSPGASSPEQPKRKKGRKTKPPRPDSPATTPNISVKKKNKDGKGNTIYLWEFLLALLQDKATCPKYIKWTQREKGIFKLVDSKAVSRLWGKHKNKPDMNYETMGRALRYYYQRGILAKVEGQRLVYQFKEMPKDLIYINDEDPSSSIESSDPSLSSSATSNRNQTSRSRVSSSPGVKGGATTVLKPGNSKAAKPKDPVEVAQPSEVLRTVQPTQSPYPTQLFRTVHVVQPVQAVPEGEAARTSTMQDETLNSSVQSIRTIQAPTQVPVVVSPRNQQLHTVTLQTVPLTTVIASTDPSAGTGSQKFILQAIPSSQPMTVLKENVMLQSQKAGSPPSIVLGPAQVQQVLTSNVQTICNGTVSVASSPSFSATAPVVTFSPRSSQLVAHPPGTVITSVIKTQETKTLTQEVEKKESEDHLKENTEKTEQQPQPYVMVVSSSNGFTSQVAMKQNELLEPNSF
How it was run: as §1

[3] = target: SPI1 (Homo sapiens, UniProt P17947 1-270)
How it was run: as §1

[4] = target: SPIB (Homo sapiens, UniProt Q01892 1-262)
SPIB, sequence (Q01892 whole entry): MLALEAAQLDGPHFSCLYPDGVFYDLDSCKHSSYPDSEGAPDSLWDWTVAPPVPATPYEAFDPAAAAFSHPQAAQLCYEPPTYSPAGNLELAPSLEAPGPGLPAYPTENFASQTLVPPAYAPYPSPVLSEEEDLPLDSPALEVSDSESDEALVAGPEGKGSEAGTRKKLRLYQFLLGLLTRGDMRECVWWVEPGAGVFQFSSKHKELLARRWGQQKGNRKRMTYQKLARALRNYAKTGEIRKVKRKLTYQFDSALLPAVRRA
How it was run: as §1

[5] = target: T2, FEV (Homo sapiens, UniProt Q99581 1-238)
T2 sequence: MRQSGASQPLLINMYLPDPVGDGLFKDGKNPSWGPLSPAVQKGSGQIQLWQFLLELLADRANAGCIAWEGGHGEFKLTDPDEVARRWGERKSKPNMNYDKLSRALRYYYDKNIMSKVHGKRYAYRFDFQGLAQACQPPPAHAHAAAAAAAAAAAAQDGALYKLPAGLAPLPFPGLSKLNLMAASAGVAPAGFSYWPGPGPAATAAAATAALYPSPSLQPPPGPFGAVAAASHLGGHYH
How it was run: as §1

[6] = target: ELF4 (Homo sapiens, UniProt Q99607 1-663)
ELF4, sequence (Q99607 whole entry): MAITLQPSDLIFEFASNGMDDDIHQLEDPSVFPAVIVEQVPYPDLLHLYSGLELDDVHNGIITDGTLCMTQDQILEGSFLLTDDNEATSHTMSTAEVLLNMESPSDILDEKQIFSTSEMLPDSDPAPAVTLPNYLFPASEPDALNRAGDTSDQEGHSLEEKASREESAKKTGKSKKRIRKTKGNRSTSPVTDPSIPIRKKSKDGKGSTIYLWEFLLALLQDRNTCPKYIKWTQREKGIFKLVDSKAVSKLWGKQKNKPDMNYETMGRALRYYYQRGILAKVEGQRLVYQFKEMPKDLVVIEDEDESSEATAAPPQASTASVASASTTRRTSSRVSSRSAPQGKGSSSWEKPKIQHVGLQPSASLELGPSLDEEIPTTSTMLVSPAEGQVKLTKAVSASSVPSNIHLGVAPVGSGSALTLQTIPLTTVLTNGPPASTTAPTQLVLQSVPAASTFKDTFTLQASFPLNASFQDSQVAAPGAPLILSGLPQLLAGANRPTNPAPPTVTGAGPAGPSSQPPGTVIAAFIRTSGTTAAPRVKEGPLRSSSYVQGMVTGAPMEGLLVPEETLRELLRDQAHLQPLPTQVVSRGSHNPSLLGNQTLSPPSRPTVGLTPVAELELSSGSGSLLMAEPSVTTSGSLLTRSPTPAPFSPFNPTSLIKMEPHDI
How it was run: as §1

[7] = target: T3, ELK4 (Homo sapiens, UniProt P28324-2 1-405)
T3 sequence: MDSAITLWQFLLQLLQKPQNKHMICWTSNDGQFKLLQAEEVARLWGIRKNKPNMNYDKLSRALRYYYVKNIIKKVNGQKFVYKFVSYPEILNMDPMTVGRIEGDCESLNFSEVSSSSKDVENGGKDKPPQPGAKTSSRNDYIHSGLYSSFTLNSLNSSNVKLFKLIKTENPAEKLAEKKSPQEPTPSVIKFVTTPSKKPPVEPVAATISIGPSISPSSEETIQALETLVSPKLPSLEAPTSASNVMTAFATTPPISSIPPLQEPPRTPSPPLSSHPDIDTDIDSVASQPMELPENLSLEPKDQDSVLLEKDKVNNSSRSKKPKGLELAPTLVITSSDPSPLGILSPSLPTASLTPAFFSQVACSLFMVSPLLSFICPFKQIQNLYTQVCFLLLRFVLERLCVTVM
How it was run: as §1

[8] = target: T4, ETV2 (Homo sapiens, UniProt O00321 1-342)
T4 sequence: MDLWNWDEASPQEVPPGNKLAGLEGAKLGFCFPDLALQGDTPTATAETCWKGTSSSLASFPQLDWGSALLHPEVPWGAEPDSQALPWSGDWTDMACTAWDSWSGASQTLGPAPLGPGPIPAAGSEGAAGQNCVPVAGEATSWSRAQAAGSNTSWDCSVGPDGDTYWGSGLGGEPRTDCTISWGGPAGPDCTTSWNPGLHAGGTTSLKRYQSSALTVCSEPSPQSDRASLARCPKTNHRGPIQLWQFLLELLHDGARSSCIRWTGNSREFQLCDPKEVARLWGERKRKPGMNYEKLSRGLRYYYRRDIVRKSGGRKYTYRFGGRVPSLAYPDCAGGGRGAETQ
How it was run: as §1

[9] = target: T5, ELF3 (Homo sapiens, UniProt P78545 1-371)
T5 sequence: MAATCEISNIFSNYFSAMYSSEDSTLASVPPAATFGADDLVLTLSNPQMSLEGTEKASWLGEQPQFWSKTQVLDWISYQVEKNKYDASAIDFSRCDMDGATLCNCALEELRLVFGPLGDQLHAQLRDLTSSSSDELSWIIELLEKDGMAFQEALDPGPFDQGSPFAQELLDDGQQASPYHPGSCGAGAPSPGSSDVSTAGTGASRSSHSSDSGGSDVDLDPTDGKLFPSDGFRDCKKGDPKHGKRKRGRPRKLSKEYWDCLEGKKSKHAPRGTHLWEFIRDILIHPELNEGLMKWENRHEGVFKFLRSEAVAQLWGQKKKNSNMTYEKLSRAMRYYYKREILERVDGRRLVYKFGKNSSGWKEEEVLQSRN
How it was run: as §1

[10] = target: T6, ERF (Homo sapiens, UniProt P50548 1-548)
T6 sequence: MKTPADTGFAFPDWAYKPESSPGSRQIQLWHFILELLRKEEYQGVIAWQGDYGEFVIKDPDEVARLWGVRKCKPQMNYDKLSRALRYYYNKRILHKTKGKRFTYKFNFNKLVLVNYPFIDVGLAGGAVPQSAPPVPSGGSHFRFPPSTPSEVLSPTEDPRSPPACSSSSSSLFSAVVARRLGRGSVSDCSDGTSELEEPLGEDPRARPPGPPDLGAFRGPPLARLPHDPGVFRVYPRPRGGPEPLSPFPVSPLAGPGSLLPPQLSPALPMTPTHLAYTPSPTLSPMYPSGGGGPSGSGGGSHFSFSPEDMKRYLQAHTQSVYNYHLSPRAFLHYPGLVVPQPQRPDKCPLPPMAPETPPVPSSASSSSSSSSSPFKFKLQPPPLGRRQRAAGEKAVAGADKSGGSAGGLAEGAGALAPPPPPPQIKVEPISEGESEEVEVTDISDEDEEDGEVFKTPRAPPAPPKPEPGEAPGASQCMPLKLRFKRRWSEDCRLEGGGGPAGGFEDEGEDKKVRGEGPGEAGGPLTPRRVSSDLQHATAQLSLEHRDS
How it was run: as §1

[11] = target: T7, ETV3L (Homo sapiens, UniProt Q6ZN32 1-361)
T7 sequence: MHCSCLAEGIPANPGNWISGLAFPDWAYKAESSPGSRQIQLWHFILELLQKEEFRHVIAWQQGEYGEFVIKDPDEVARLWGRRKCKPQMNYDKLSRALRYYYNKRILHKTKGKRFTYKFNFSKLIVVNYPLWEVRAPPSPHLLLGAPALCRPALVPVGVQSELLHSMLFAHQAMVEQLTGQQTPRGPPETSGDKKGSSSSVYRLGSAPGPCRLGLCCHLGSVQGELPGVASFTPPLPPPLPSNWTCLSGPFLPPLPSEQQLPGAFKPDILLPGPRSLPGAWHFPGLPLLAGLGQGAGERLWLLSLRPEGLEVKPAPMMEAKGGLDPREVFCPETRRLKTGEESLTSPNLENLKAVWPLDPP
How it was run: as §1

[12] = target: T8, SPDEF (Homo sapiens, UniProt O95238 1-335)
T8 sequence: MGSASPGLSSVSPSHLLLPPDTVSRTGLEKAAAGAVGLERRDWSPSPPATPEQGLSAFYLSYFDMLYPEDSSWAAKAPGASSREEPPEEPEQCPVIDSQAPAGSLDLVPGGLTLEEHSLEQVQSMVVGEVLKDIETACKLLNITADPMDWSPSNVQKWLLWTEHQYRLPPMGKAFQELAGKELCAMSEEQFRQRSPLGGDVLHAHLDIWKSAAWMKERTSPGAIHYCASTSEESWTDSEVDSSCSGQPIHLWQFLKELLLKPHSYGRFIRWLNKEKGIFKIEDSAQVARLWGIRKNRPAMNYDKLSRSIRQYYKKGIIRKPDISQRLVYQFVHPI
How it was run: as §1

[13] = target: T9, ETV7 (Homo sapiens, UniProt Q9Y603 1-341)
T9 sequence: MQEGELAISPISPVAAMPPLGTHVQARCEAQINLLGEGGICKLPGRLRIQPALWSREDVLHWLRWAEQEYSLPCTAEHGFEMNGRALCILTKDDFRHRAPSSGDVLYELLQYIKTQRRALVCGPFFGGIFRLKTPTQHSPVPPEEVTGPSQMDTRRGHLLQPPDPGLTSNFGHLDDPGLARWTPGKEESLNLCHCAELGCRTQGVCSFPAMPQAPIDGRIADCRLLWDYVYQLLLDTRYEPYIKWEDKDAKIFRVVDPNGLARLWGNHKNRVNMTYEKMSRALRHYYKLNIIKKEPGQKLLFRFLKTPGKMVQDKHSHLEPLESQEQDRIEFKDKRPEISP
How it was run: as §1

[14] = target: T10, ELF5 (Homo sapiens, UniProt Q9UKW6-2 1-255)
T10 sequence: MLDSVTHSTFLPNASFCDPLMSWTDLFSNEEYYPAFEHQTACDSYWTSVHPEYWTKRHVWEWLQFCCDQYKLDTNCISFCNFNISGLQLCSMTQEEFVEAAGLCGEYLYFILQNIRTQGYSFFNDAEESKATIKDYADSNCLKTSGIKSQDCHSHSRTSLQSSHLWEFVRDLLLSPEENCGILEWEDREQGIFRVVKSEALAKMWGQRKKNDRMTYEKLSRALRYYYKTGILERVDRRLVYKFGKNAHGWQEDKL
How it was run: as §1

[15] = target: T11, ETV3 (Homo sapiens, UniProt P41162-2 1-143)
T11 sequence: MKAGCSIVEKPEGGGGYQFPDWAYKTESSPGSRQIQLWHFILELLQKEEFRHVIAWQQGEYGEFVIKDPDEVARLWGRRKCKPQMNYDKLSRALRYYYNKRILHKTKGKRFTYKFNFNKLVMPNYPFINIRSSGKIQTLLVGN
How it was run: as §1

Sequence: TCGCGG
- binding signal [1]: 1.07 fold enrichment (6-mer frequency, TF over GST control)
- binding signal [2]: 1.02 fold enrichment (6-mer frequency, TF over GST control)
- binding signal [3]: 1 fold enrichment (6-mer frequency, TF over GST control)
- binding signal [4]: 1.02 fold enrichment (6-mer frequency, TF over GST control)
- binding signal [5]: 1.02 fold enrichment (6-mer frequency, TF over GST control)
- binding signal [6]: 1.03 fold enrichment (6-mer frequency, TF over GST control)
- binding signal [7]: 1.05 fold enrichment (6-mer frequency, TF over GST control)
- binding signal [8]: 1.11 fold enrichment (6-mer frequency, TF over GST control)
- binding signal [9]: 1.03 fold enrichment (6-mer frequency, TF over GST control)
- binding signal [10]: 1.09 fold enrichment (6-mer frequency, TF over GST control)
- binding signal [11]: 1.04 fold enrichment (6-mer frequency, TF over GST control)
- binding signal [12]: 1.01 fold enrichment (6-mer frequency, TF over GST control)
- binding signal [13]: 1.02 fold enrichment (6-mer frequency, TF over GST control)
- binding signal [14]: 1 fold enrichment (6-mer frequency, TF over GST control)
- binding signal [15]: 1.04 fold enrichment (6-mer frequency, TF over GST control)
